# From PubChem
# PAX8 reporter – inhibitors of PAX8 transcriptional activity in RMG-I cells. RMG-I TPO-luciferase reporter, SteadyGlo, 24 h. inhibition, % at 12.6 µM. 360,000 tested, 1.2% active;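 active = mean replicate inhibition at least 60% with every replicate also reaching 60%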;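 also: luciferase light reporting Pax8 driven TPO promoter activity; plate controls were median of neutral control wells for no effect and mitoxantrone controls for full effect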
# TRPM1 prom inh – reduces MITF-dependent TRPM1 promoter luciferase signal | SK-MEL-5 TRPM1 promoter luciferase, 24 h | inhibition, % at 12.5 µM | 330,000 tested, 0.83% active;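 active = mean inhibition across replicates of 60% or more, whatever share of single replicates reaches that level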
# LGR2 antag – inhibitors of bursicon-induced Drosophila LGR2 receptor cAMP signaling; HEK293 LGR2, CRE-luciferase, bursicon-stimulated, 4 h; inhibition, % at 9.99 µM; 380,000 tested, 0.35% active;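 active = drop in luminescence signal, shown as inhibition above about 50% in the replicate tests, limit read from the data, passing the limit was not always enough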;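 also: agonist challenge used bursicon conditioned medium at about half maximal strength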
# Shn3 3UTR inh – inhibitors of Schnurri-3 3'UTR reporter in osteoblasts. Clone20 osteoblast Shn3 3'UTR firefly luciferase, 24 h. inhibition, % at 12.5 µM. 360,000 tested, 0.52% active;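 active = mean inhibition of at least 75% with every replicate also reaching 75%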;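 also: 0% = median of neutral control wells and 100% = pilot-screen positive control compound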
# EWS-Fli block – blocks EWS/Fli oncoprotein-driven transcription. inhibition, % at 12.6 µM. 350,000 tested, 0.67% active. AID 651661. A673 NR0B1-luciferase reporter, viability-normalised;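 active = mean inhibition of at least 50% after viability correction, with every replicate also passing that limit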;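 also: firefly luciferase signal divided by Alamar Blue viability fluorescence both relative to DMSO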
# LMP1 NFkB inh – Epstein-Barr LMP1 NF-kappaB reporter inhibition. LMP1-induced NF-kappaB luciferase reporter cells, luminescence. inhibition, % at 12.5 µM. 350,000 tested, 0.69% active; in the data active = inhibition above about 41%;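 also: 0% = neutral control wells and 100% = reference inhibitor control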
# Starred values were filed as active, the others as inactive; . = not tested or not shown. The list is not random: actives were taken first. Their share in the collection is about 2.2%.
SMILES,PAX8 reporter,TRPM1 prom inh,LGR2 antag,Shn3 3UTR inh,EWS-Fli block,LMP1 NFkB inh
CCC(=O)N1CCN(c2ccc(Cl)cc2NC(=O)c2cccc([N+](=O)[O-])c2)CC1,20,20,-9,-4,0,-6
CC(N)=Nc1ccc([N+](=O)[O-])cc1,-5,-10,11,17,.,-6
C[C@@H]1CN([C@@H](C)CO)C(=O)c2cc(C3=CCCC3)cnc2O[C@@H]1CN(C)C(=O)c1ccccn1,-9,.,-6,.,6,.
NC(N)=N/N=C/c1ccc(OCc2ccccc2Cl)cc1,.,41,1,2,58*,-5
C[C@@H]1CCCCO[C@@H](CN(C)S(=O)(=O)c2ccc(Cl)cc2)[C@@H](C)CN([C@H](C)CO)C(=O)c2cc(NC(=O)Nc3ccccc3)ccc2O1,2,.,2,.,-7,.
CO[C@H]1CN(C)C(=O)c2cc(NC(=O)NC(C)C)ccc2OC[C@@H](C)N(C(=O)CC2CC2)C[C@@H]1C,.,.,10,.,-4,.
Cc1ccc(C(C)C)c(OCc2nn(CC(=O)c3ccc(OC(F)F)cc3)c3[n+]2CCCCC3)c1,.,102*,.,39,.,11
C[C@H]1CN([C@@H](C)CO)C(=O)Cc2cc(NC(=O)Cc3ccccc3)ccc2O[C@H]1CN(C)Cc1ccc2c(c1)OCO2,-20,.,9,.,2,.
CCOC(=O)c1[nH]c2c(c1C)C(=O)CC(c1ccc(F)cc1)C2 (configuration not stated),44,10,-18,60,63*,13
Cc1cc(Nc2cc(Cl)nc(Sc3ccc(NC(=O)C4CC4)cc3)n2)n[nH]1,75*,3,4,64,39,-53
Cc1ccc(S(=O)(=O)Nc2ccc3c(c2)C(=O)N([C@@H](C)CO)C[C@@H](C)[C@@H](CN(C)S(=O)(=O)c2ccccc2)OCCCC[C@H](C)O3)cc1,3,.,3,21,12,2
COc1ccc(-n2nc(C#N)c(Cl)cc2=O)cc1,105*,100*,105*,37,53*,-8
C[C@H](CO)N1C[C@H](C)[C@H](CN(C)S(C)(=O)=O)Oc2ccc(NC(=O)Nc3ccc4c(c3)OCO4)cc2C1=O,.,.,-5,.,5,.
O=C(c1cccnc1)N1CC(=O)N2[C@H](CO)[C@H](c3ccc(/C=C/c4ccccc4)cc3)[C@H]2C1,56,.,-1,.,-3,.
CCC1CCCCN1S(=O)(=O)c1ccc(NC(=O)C2CCN(C(=O)c3ccco3)CC2)cc1 (configuration not stated),64*,25,-7,4,4,0
CC(C)(C)CC(=O)O/N=C(\N)c1ccccn1,10,32,62*,-10,.,17
COc1ccc(Cl)cc1NC(=O)CN(C)CC(=O)Nc1cc(OC)c(OC)c(OC)c1,20,18,-13,24,62*,11
COc1ccc(NC(=O)N(C)C[C@H]2OCCCC[C@H](C)Oc3ccc(NC(=O)Nc4ccc(C(F)(F)F)cc4)cc3C(=O)N([C@H](C)CO)C[C@@H]2C)cc1,11,.,6,.,7,.
Clc1ccccc1C1=Nn2c(nnc2-c2ccncc2)SC1,.,-18,.,0,.,56*
CC(C)NC(=O)N(C)C[C@@H]1Oc2ncc(C#CC3(O)CCCC3)cc2C(=O)N([C@@H](C)CO)C[C@@H]1C,.,.,6,.,2,.
C[C@@H]1CCCCO[C@@H](CN(C)Cc2ccc(Cl)c(Cl)c2)[C@H](C)CN([C@@H](C)CO)C(=O)c2cc(NC(=O)Cc3ccccc3)ccc2O1,87*,.,2,.,9,.
CCCCCc1cc(=O)oc2c(C(CCN3CCCCC3)c3ccc4c(c3)OCO4)c(OC)cc(OC)c12 (configuration not stated),88*,84*,40,-16,21,-11
Cc1ccc(-n2c(O)c(C=Nc3ccc4c(c3)OCO4)c3ccccc3c2=O)cc1C,.,4,.,42,.,2
C[C@@H]1CN([C@@H](C)CO)S(=O)(=O)c2ccc(-c3cccnc3)cc2O[C@H]1CN(C)C(=O)C1CCCCC1,.,.,1,.,5,.
Cc1ccc(S(=O)(=O)Nc2ccc3c(c2)C(=O)N([C@H](C)CO)C[C@H](C)[C@@H](CN(C)S(=O)(=O)c2ccc(C)cc2)OCCCC[C@H](C)O3)cc1,83*,.,-2,.,7,.
SMILES,PAX8 reporter,TRPM1 prom inh,LGR2 antag,Shn3 3UTR inh,EWS-Fli block,LMP1 NFkB inh
CCN(Cc1ccc(OC)c(F)c1)C(=O)CCl,-3,75*,13,15,15,-14
COc1ccc(-n2c(=S)[nH]c3cc(C(=O)NCc4ccco4)ccc3c2=O)cc1OC,5,-3,-12,1,-2,2
Cc1cccc(Nc2nc(Cl)ncc2F)c1C,18,-10,2,-6,3,53*
COc1cccc(-c2ccc3c(c2)[C@@H]2[C@@H](CCN2S(=O)(=O)c2cccc(OC)c2)[C@H](CO)N3)c1,73*,.,0,.,0,.
C[C@H](CO)N1C[C@H](C)[C@@H](CN(C)C(=O)Cc2ccncc2)Oc2cc(C3=CCCC3)ccc2S1(=O)=O,2,.,8,.,3,.
CCCOc1ccc(NC(=O)CC2C(=O)N(CC)C(=S)N2CCCN2CCN(Cc3ccccc3)CC2)cc1 (configuration not stated),38,73*,14,1,17,-41
COc1ccc(S(=O)(=O)Nc2ccc3c(c2)C(=O)N([C@@H](C)CO)C[C@H](C)[C@@H](CN(C)Cc2ccc(C(F)(F)F)cc2)OCCCC[C@@H](C)O3)cc1,110*,.,9,.,32,.
Cc1cc(C(=O)CCl)c(C)n1CCc1ccccc1,32,.,8,.,75*,.
Cc1ccc(-c2cc3onc(-c4ccccc4)c3c(=O)n2C)cc1,-72,97*,85*,-18,80*,38
CC(C)N1C(=O)/C(=C\c2nc3ccccc3c(=O)[nH]2)c2ccccc21,.,-18,98*,-13,14,-10
COc1cccc(-c2ccc3c(c2)[C@H]2[C@H](CCN2S(=O)(=O)c2cccc(OC)c2)[C@H](CO)N3)c1,11,.,26,.,-15,.
Cc1ccc(S(=O)(=O)Nc2ccc3c(c2)C(=O)N([C@H](C)CO)C[C@@H](C)[C@@H](CN(C)CC2CCCCC2)OCCCC[C@H](C)O3)cc1,27,.,-4,.,12,.
CCCCS(=O)(=O)/C=C\C1C2C=CC(C2)C1S(=O)(=O)CCCC (configuration not stated),.,-8,.,10,.,-1
O=S(=O)(c1ccccc1F)N1CC[C@H]2[C@H](CO)Nc3ccc(C4=CCCCC4)cc3[C@H]21,95*,.,-13,.,-9,.
Cc1ccc(NC(=O)CNC(=O)c2ccc3c(c2)OCO3)nc1,-3,-17,1,10,.,4
C/C=C/c1ccc2c(c1)O[C@@H](CN(C)Cc1ccccn1)[C@H](C)CN([C@@H](C)CO)S2(=O)=O,1,.,13,.,16,.
